Reference: PubChem BioAssay (EPA / NIEHS)
Activity calls are given as the source filed them. How the source made its calls: active means hit-call score of the fitted dose curve at least 0.9, where 1 is the maximum; inactive means score below 0.9.

Tests used:
Details in all cases: mRNA level, 48 h; actives raise or lower the signal
BCL2L11 (gene 10018) = experiment: LTEA_HepaRG_BCL2L11: Life Technologies and Expression Analysis (LTEA) Assay for Bcl-2 (BCL2L11) gene using HepaRG (AID 2283473)
How it was run: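 Human hepatic HepaRG cultures are treated 48 h with test chemicals (maximum 100 uM, 0.5% DMSO vehicle). Expression of BCL2L11 is measured by qRT-PCR against ACTB, GAPDH and POLR2A, with activity in either direction scored relative to vehicle.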

[1] = read-out: Apolipoprotein A-V (APOA5) gene, APOA5 (gene 116519); experiment: LTEA_HepaRG_APOA5: Life Technologies and Expression Analysis (LTEA) Assay for Apolipoprotein A-V (APOA5) gene using HepaRG (AID 2283474)
How it was run: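 Concentration-response of APOA5 expression in HepaRG: eight half-log doses to 100 uM, 48 h, qRT-PCR normalized to ACTB/GAPDH/POLR2A, bidirectional fitting with 0.5% DMSO as baseline.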

[2] = read-out: Bcl-2 (BID) gene, BID (gene 637); experiment: LTEA_HepaRG_BID: Life Technologies and Expression Analysis (LTEA) Assay for Bcl-2 (BID) gene using HepaRG (AID 2283476)
How it was run: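 Duplicate 48 h treatments of HepaRG cells in serum-free induction medium spanned 100 uM downward in half-log steps, 0.5% DMSO. Transcript change quantified by qRT-PCR against three housekeeping genes, fitted up or down versus DMSO.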

Caspase-3 (Homo sapiens) = Caspase-3 (Homo sapiens) (UniProt P42574); experiment: LTEA_HepaRG_CASP3: Life Technologies and Expression Analysis (LTEA) Assay for cysteine-aspartic acid protease (CASP3) using HepaRG (AID 2283477)
Chain of Caspase-3 (Homo sapiens) (P42574 whole entry, looked up): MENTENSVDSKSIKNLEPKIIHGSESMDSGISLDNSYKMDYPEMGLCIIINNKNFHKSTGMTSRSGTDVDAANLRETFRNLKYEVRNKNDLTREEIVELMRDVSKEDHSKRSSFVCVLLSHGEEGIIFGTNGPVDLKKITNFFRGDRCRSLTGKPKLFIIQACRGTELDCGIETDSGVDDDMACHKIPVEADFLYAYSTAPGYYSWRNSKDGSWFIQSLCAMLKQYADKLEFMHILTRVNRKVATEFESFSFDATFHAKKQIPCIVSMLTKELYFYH
How it was run: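 Transcript-level assay: CASP3 mRNA in human HepaRG after 48 h treatment, eight half-log concentrations from 100 uM in 0.5% DMSO, quantified by qRT-PCR.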

[3] = read-out: Cytochrome P450 (CYP24A1), CYP24A1 (gene 1591); experiment: LTEA_HepaRG_CYP24A1: Life Technologies and Expression Analysis (LTEA) Assay for Cytochrome P450 (CYP24A1) using HepaRG (AID 2283478)
How it was run: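 Gene expression of CYP24A1 by TaqMan qRT-PCR in HepaRG after 48 h treatment, highest concentration 100 uM; activity fitted in both directions relative to DMSO vehicle.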

[4] = read-out: cysteine-aspartic acid protease (CASP8), CASP8 (gene 841); experiment: LTEA_HepaRG_CASP8: Life Technologies and Expression Analysis (LTEA) Assay for cysteine-aspartic acid protease (CASP8) using HepaRG (AID 2283480)
How it was run: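 CASP8 transcript measured by TaqMan qRT-PCR with ACTB/GAPDH/POLR2A normalization, after 48 h chemical exposure of HepaRG cells in serum-free induction medium. Eight concentrations, top 100 uM, half-log steps, 0.5% DMSO vehicle; fits in both directions versus DMSO.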

[5] = read-out: Cytochrome P450 (CYP2B6), CYP2B6 (gene 1555); experiment: LTEA_HepaRG_CYP2B6: Life Technologies and Expression Analysis (LTEA) Assay for Cytochrome P450 (CYP2B6) using HepaRG (AID 2283481)
How it was run: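 Human HepaRG, 48 h dosing, 0.5% DMSO vehicle, top dose 100 uM. CYP2B6 transcript by qRT-PCR, housekeeping-normalized, bidirectional curve fit.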

[6] = read-out: Cytochrome P450 2C19 (Homo sapiens) (UniProt P33261); experiment: LTEA_HepaRG_CYP2C19: Life Technologies and Expression Analysis (LTEA) Assay for CYP2C19 using HepaRG (AID 2283482)
How it was run: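 Endpoint: CYP2C19 mRNA change, bidirectional fit vs 0.5% DMSO. Cells: HepaRG, 48 h exposure, eight-point series topping at 100 uM. Quantitation: qRT-PCR normalized to ACTB, GAPDH, POLR2A.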

CYP2C8 (gene 1558) = experiment: LTEA_HepaRG_CYP2C8: Life Technologies and Expression Analysis (LTEA) Assay for CYP2C8 using HepaRG (AID 2283483)
How it was run: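 CYP2C8 expression measured by TaqMan qRT-PCR and normalized to three housekeeping genes. HepaRG cultures were treated for 48 h with an eight-point half-log series topping at 100 uM, vehicle 0.5% DMSO, duplicates; fitted both directions against DMSO.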

CYP2C9 (gene 1559) = experiment: LTEA_HepaRG_CYP2C9: Life Technologies and Expression Analysis (LTEA) Assay for CYP2C9 using HepaRG (AID 2283484)
How it was run: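 CYP2C9 transcript level, quantified by TaqMan qRT-PCR against three housekeeping genes, was fitted bidirectionally relative to 0.5% DMSO. HepaRG cultures were treated 48 h, in duplicate, at eight half-log concentrations topping at 100 uM.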

CYP2E1 (gene 1571) = experiment: LTEA_HepaRG_CYP2E1: Life Technologies and Expression Analysis (LTEA) Assay for CYP2E1 using HepaRG (AID 2283485)
How it was run: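 CYP2E1 transcript measured by Fluidigm qRT-PCR against three housekeeping genes in human HepaRG cells treated 48 h (top 100 uM, half-log steps, 0.5% DMSO vehicle). Gain or loss fitted relative to DMSO baseline.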

CYP4A11 (gene 1579) = experiment: LTEA_HepaRG_CYP4A11: Life Technologies and Expression Analysis (LTEA) Assay for CYP4A11 using HepaRG (AID 2283486)
How it was run: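 Human hepatic HepaRG cultures receive duplicate 48 h exposures across a concentration-response series topping at 100 uM. Expression changes in CYP4A11 are measured by qRT-PCR relative to DMSO controls.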

[7] = read-out: Cytochrome P450 3A4 (Homo sapiens) (UniProt P08684); experiment: LTEA_HepaRG_CYP3A4: Life Technologies and Expression Analysis (LTEA) Assay for CYP3A4 using HepaRG (AID 2283487)
How it was run: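 HepaRG, 48 h exposure, 8-pt CRC from 100 uM (half-log), 0.5% DMSO, duplicates; serum-free induction medium. Readout: CYP3A4 mRNA, qRT-PCR, ACTB/GAPDH/POLR2A normalization. Bidirectional fit vs DMSO.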

[8] = read-out: DNA damage-inducible transcript 3 (DDIT3), DDIT3 (gene 1649); experiment: LTEA_HepaRG_DDIT3: Life Technologies and Expression Analysis (LTEA) Assay for DNA damage-inducible transcript 3 (DDIT3) using HepaRG (AID 2283488)
How it was run: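 DDIT3 transcript was quantified by qRT-PCR with ACTB/GAPDH/POLR2A normalization after 48 h chemical treatment of differentiated HepaRG cells in 0.5% DMSO. Dosing was eight-point, half-log, top 100 uM, duplicate wells. Curves fitted bidirectionally versus DMSO.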

[9] = read-out: Pro-epidermal growth factor (Homo sapiens) (UniProt P01133); experiment: LTEA_HepaRG_EGF: Life Technologies and Expression Analysis (LTEA) Assay for Epidermal growth factor (EGF) using HepaRG (AID 2283489)
How it was run: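 Concentration-response mRNA assay: HepaRG cells dosed 48 h (max 100 uM, 0.5% DMSO), EGF measured by qRT-PCR and normalized to ACTB/GAPDH/POLR2A.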

[10] = read-out: Early growth response protein 1 (EGR1) transcription factor, EGR1 (gene 1958); experiment: LTEA_HepaRG_EGR1: Life Technologies and Expression Analysis (LTEA) Assay for Early growth response protein 1 (EGR1) transcription factor using HepaRG (AID 2283490)
How it was run: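 EGR1 transcript levels quantified by qRT-PCR (Fluidigm arrays) against three housekeeping genes after 48 h chemical exposure of HepaRG cells. Eight-point half-log series topping at 100 uM, 0.5% DMSO vehicle, analyzed for gain or loss.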

[11] = read-out: Ezrin (EZR), EZR (gene 7430); experiment: LTEA_HepaRG_EZR: Life Technologies and Expression Analysis (LTEA) Assay for Ezrin (EZR) using HepaRG (AID 2283491)
How it was run: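 Read-out is EZR transcript level by qRT-PCR, normalized to three housekeeping genes and fitted bidirectionally against the DMSO control. Human HepaRG cells received test chemicals for 48 h at eight half-log concentrations up to 100 uM in 0.5% DMSO.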

[12] = read-out: Cytochrome P450 3A7 (Homo sapiens) (UniProt P24462); experiment: LTEA_HepaRG_CYP3A7: Life Technologies and Expression Analysis (LTEA) Assay for CYP3A7 using HepaRG (AID 2283492)
How it was run: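 qRT-PCR of CYP3A7 in HepaRG lysates after 48 h treatment; concentration-response (8 points, max 100 uM) analysed bidirectionally relative to 0.5% DMSO controls.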

[13] = read-out: Apoptosis regulator Bcl-2 (Homo sapiens) (UniProt P10415); experiment: LTEA_HepaRG_BCL2: Life Technologies and Expression Analysis (LTEA) Assay for Bcl-2 gene using HepaRG (AID 2283475)
How it was run: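 qRT-PCR of BCL2 transcript, normalized to three housekeeping genes (ACTB, GAPDH, POLR2A), after 48 h chemical exposure of HepaRG cells; concentrations top 100 uM with half-log dilutions, 0.5% DMSO vehicle, duplicates; changes up or down fitted relative to vehicle.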

Measured: AC50

Chain of Cytochrome P450 2C19 (Homo sapiens) (P33261 whole entry, looked up): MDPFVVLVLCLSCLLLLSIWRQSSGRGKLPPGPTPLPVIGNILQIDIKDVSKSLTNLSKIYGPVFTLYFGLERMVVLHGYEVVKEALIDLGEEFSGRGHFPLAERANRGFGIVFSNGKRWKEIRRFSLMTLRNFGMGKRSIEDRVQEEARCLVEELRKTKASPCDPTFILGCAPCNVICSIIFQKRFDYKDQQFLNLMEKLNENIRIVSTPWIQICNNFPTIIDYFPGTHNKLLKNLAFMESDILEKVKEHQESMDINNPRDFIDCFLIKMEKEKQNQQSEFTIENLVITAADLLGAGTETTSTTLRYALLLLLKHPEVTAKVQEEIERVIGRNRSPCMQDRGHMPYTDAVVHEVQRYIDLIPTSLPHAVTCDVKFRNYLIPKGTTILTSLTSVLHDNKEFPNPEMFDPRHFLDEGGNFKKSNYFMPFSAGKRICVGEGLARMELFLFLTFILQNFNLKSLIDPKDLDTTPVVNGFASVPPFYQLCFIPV
Chain of Cytochrome P450 3A4 (Homo sapiens) (P08684 whole entry, looked up): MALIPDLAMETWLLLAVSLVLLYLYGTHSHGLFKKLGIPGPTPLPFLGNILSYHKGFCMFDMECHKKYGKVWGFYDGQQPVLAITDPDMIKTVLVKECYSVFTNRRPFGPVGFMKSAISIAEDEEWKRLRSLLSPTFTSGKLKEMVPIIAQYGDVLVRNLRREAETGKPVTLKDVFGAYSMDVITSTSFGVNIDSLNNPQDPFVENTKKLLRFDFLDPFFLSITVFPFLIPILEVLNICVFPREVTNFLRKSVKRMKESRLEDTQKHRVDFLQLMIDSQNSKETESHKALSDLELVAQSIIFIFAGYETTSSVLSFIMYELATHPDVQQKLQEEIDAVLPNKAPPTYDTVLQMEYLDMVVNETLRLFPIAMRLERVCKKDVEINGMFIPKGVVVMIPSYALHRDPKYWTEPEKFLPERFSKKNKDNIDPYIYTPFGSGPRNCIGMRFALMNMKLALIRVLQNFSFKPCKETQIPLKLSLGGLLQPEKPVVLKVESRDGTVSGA
Chain of Cytochrome P450 3A7 (Homo sapiens) (P24462 whole entry, looked up): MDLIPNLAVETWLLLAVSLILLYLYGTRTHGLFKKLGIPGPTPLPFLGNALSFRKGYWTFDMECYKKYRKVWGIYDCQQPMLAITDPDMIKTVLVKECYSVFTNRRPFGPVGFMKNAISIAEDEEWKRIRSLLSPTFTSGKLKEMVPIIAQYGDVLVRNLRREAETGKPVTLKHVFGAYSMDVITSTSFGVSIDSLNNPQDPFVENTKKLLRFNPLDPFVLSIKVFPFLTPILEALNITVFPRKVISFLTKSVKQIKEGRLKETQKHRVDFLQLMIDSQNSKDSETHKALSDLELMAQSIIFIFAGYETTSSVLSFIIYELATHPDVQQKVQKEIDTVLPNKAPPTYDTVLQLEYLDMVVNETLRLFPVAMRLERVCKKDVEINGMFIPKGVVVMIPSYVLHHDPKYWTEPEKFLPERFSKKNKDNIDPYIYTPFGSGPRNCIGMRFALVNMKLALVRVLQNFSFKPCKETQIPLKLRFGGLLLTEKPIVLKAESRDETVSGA
Chain of Apoptosis regulator Bcl-2 (Homo sapiens) (P10415 whole entry, looked up): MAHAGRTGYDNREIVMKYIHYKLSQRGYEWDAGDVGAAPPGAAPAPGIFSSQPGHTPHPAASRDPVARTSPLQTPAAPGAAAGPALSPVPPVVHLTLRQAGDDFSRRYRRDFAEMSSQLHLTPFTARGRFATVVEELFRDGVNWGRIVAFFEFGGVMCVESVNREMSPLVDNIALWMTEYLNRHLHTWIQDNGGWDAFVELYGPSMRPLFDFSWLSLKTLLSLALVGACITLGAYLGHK

CCCCN1C(=O)[C@@H]([C@H](O)C2CCCCC2)NC(=O)C12CCN(Cc1ccc(Oc3ccc(C(=O)O)cc3)cc1)CC2
inactive: [2] | [10] | [11]
active: BCL2L11 (gene 10018) 4.66 µM | [1] 3.04 µM | Caspase-3 (Homo sapiens) 2.23 µM | [3] 9.92 µM | [4] 3.02 µM | [5] 1.94 µM | [6] 2.02 µM | CYP2C8 (gene 1558) 3.24 µM | CYP2C9 (gene 1559) 1.7 µM | CYP2E1 (gene 1571) 3.86 µM | CYP4A11 (gene 1579) 2.41 µM | [7] 1.82 µM | [8] 3.66 µM | [9] 9.39 µM | [12] 2.38 µM

OC[C@H]1O[C@@](CO)(O[C@H]2O[C@H](CO)[C@@H](O)[C@H](O)[C@H]2O)[C@@H](O)[C@@H]1O
inactive: all assays above

OCC(CO)(CO)CO
not listed: [9] | [13]
inactive: all other assays above
